Results as given in PubChem BioAssay (EPA / NIEHS).
Results filed as inconclusive are left out. Calls of active or inactive are those of the source. Rule for the calls, unless noted: active = hit-call score of the fitted dose curve at least 0.9, where 1 is the maximum; inactive = score below 0.9.

Columns and labels:
TTR (gene 7276) = experiment: CCTE_GLTED_hTTR_0.5uM: CCTE's human Transthyretin (hTTR) Inhibition Assay, with 0.5uM TTR, Great Lakes Toxicology and Ecology Division (GLTED) Lab (AID 2284320)
Summary of the method: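 Probe (ANSA) displacement from 0.5 uM human transthyretin was followed by fluorescence (ex 380, em 475) after a 2 h incubation with chemical. Activity was scored as signal loss and fitted positively relative to DMSO.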

SERPINA7 (gene 6906) = experiment: CCTE_GLTED_hTBG: CCTE's human Thyroxine-binding Globulin (TBG) Inhibition Assay, Great Lakes Toxicology and Ecology Division (GLTED) Lab (AID 2284343; active = hit-call score of the fitted dose curve at least 0.9, where 1 is the maximum;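 note: active chemicals lower fluorescence versus DMSO baseline by displacing probe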)
Summary of the method: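 Cell-free displacement of the fluorescent probe ANSA from human thyroxine-binding globulin after 2 h exposure. Read-out at ex 380/em 475 nm; DMSO baseline.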

[1] = CCTE_Deisenroth_5AR_NBTE_donor: CCTE's 5alpha-reductase NanoBRET Target Engagement Assay […], Deisenroth Lab (AID 2284319); conditions: actives raise or lower the signal
Summary of the method: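 HEK293T cells were reverse transfected with an SRD5A2-NanoLuc vector for 20 h, exposed to test chemical (8 points, 10 nM - 29.9 uM) for 3 h, then testosterone tracer for 2 h more. Donor luminescence (460 nm) was read; bidirectional fit versus DMSO.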

[2] = CCTE_Deisenroth_5AR_NBTE_acceptor: CCTE's 5alpha-reductase NanoBRET Target Engagement Assay - Autofluorescence Screen, Deisenroth Lab (AID 2284321); conditions: actives raise or lower the signal;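 note: compound fluorescence in the acceptor channel under 460 nm excitation flags autofluorescence artifacts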
Summary of the method: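 Acceptor fluorescence intensity was read as an artifact-detection endpoint. Test chemicals at an assumed nominal 100 uM were excited at 460 nm across three independent runs. Activity was fitted bidirectionally against DMSO.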

SRD5A2 (gene 6716) = experiment: CCTE_Deisenroth_5AR_NBTE_ratio: CCTE's 5alpha-reductase NanoBRET Target Engagement Assay - Ratio, Deisenroth Lab (AID 2284322); conditions: actives raise or lower the signal
Summary of the method: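 HEK293T cells transiently expressing an SRD5A2-NanoLuc fusion (20 h post-transfection) were exposed to test chemical (10 nM - 29.9 uM, 8 points) for 3 h, then testosterone tracer for a further 2 h. Acceptor/donor BRET ratio was fitted bidirectionally against DMSO baseline.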

[3] = CCTE_Mundy_HCI_iCellGluta_NOG_NeuriteLength: CCTE's Neurite Outgrowth Assay in iCellGluta cells for Neurite Length, Mundy Lab (AID 2284318; active = hit-call score of the fitted dose curve at least 0.9, where 1 is the maximum)
Summary of the method: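 Automated high-content imaging of betaIII-tubulin (Alexa Fluor-488) and Hoechst-stained cells gave neurite length, normalized to the DMSO baseline.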

[4] = CCTE_Mundy_HCI_iCellGluta_NOG_NeuriteCount: CCTE's Neurite Outgrowth Assay in iCellGluta cells for Neurite Count, Mundy Lab (AID 2284342; active = hit-call score of the fitted dose curve at least 0.9, where 1 is the maximum;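 note: chemical exposure about 48 hours starting 2 hours after plating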)
[5] = Tanguay_ZF_120hpf_DP24: Oregon State University Tanguay Lab 24 Hour Post-fertilization zebrafish Assay for Delayed Development (AID 2284390)
Summary of the method: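 Scored at 24 hpf as a binary present/absent call of delayed development by brightfield, with dead embryos not assessed. Embryos (5D wild type, chorion removed with pronase at 4 hpf) dosed statically from 6 hpf at 28 C in 0.64% DMSO.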

[6] = Tanguay_ZF_120hpf_CRAN: Oregon State University Tanguay Lab 120 Hour Post-fertilization zebrafish Assay for Craniofacial Malformation (AID 2284397)
Summary of the method: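 Scoring of craniofacial malformation as a binary endpoint was done at 120 hpf by brightfield microscopy and was not done in dead embryos. Exposure was static, starting at 6 hpf, in dechorionated wild-type embryos held singly at 28C with 0.64% DMSO final.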

[7] = Tanguay_ZF_120hpf_TCHR: Oregon State University Tanguay Lab 120 Hour Post-fertilization zebrafish Assay for Touch Responsive (AID 2284403)
Summary of the method: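 Binary touch-response calls are made at 120 hpf in 5D wild-type zebrafish larvae. These larvae were dechorionated with pronase and exposed singly from 6 hpf in sealed, dark plates at 28 °C with 0.64% DMSO final; dead embryos are excluded.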

For `O=C(O)C(F)(F)OC(F)(F)C(F)(F)OC(F)(F)C(F)(F)OC(F)(F)F`, the AC50 (TTR (gene 7276)) was 0.23 µM (active) and the AC50 (SERPINA7 (gene 6906)) was 18.6 µM (active).
For `CC(C)Nc1ccc(NC(C)C)c2c1C(=O)c1ccccc1C2=O`, the outcome [1] was “inactive”, the outcome [2] was “inactive” and the AC50 (SRD5A2 (gene 6716)) was 3.06 µM (active).
With `O=C(Cl)C(F)(F)C(F)(F)C(F)(F)C(F)(F)C(F)(F)C(F)(F)C(F)(F)F` the AC50 (TTR (gene 7276)) was 0.599 µM (active).
For `CCCCCCCCCCCCC[N+](C)(C)Cc1ccccc1`, the AC50 [1] was 18.2 µM (active), the AC50 [2] was 17.2 µM (active) and the AC50 (SRD5A2 (gene 6716)) was 68.9 µM (active).
For `OCCCCC(F)(F)C(F)(F)C(F)(F)C(F)(F)F`, the outcome [3] was “inactive”, the outcome [4] was “inactive” and the outcome [5] was “inactive”. For the same molecule, the outcome [6] was “inactive” and the outcome [7] was “inactive”.
For `O=C(O)C(F)(F)C(F)(F)C(F)(F)C(F)(F)C(F)(F)C(F)(F)C(F)F`, the AC50 (TTR (gene 7276)) was 0.275 µM (active) and the AC50 (SERPINA7 (gene 6906)) was 26.5 µM (active).
For `NC(O)(C(F)(F)F)C(F)(F)F`, the outcome [3] was “inactive”, the outcome [4] was “inactive” and the outcome [5] was “inactive”. The outcome [6] was “inactive” and the outcome [7] was “inactive”.
In the case of `O=C(O)CCC(F)(F)C(F)(F)C(F)(F)F`, the outcome [3] is reported as “inactive”, the AC50 (TTR (gene 7276)) is reported as 17.6 µM (active) and the outcome [4] is reported as “inactive”. For the same molecule, the outcome [5] was “inactive”, the outcome [6] was “inactive” and the outcome [7] was “inactive”.
In the case of `CCCCCCCCCc1ccc(OCCO)cc1`, the AC50 [1] is reported as 40.3 µM (active), the AC50 [2] is reported as 19.1 µM (active) and the AC50 (SRD5A2 (gene 6716)) is reported as 88.8 µM (active). The AC50 (SERPINA7 (gene 6906)) was 50 µM (active).
With `O=S(=O)(O)CCC(F)(F)C(F)(F)C(F)(F)C(F)(F)C(F)(F)C(F)(F)C(F)(F)C(F)(F)F` the AC50 (TTR (gene 7276)) was 8.98 µM (active), the outcome [4] was “inactive” and the AC50 [5] was 79.2 µM (active). The AC50 [6] was 89.2 µM (active) and the outcome [7] was “inactive”.
For `CCN=c1cc2oc3cc(NCC)c(C)cc3c(-c3ccccc3C(=O)OCC)c-2cc1C`, the AC50 [1] was 10 µM (active), the AC50 [2] was 0.603 µM (active) and the AC50 (SRD5A2 (gene 6716)) was 6.06 µM (active).
With `C=CC(=O)OCC(F)(F)C(F)(F)C(F)(F)COC(=O)C=C` the AC50 (TTR (gene 7276)) was 0.424 µM (active), the outcome [4] was “inactive” and the AC50 [5] was 14.1 µM (active). The AC50 [6] was 18.6 µM (active) and the outcome [7] was “inactive”.
For `CCCCCCCCCCCCCC[P+](CCCC)(CCCC)CCCC`, the AC50 [1] was 13.1 µM (active) and the AC50 (SRD5A2 (gene 6716)) was 22.9 µM (active).
With `NC(=O)C(F)(F)C(F)(F)C(F)(F)C(F)(F)C(N)=O` the outcome [3] was “inactive”, the AC50 (TTR (gene 7276)) was 44.1 µM (active) and the outcome [4] was “inactive”. For the same molecule, the outcome [5] was “inactive”, the outcome [6] was “inactive” and the outcome [7] was “inactive”.
In the case of `OCCCC(F)(F)C(F)(F)C(F)(F)C(F)(F)C(F)(F)C(F)(F)C(F)(F)C(F)(F)F`, the outcome [3] is reported as “inactive”, the outcome [4] is reported as “inactive” and the outcome [5] is reported as “inactive”. For the same molecule, the outcome [6] was “inactive” and the outcome [7] was “inactive”.
In the case of `O=C(Cl)C(F)(F)C(F)(F)C(F)(F)C(F)(F)C(F)(F)C(F)(F)F`, the AC50 (TTR (gene 7276)) is reported as 0.685 µM (active).
With `O=C1C=CC(=O)N1c1ccccc1` the AC50 [1] was 50 µM (active), the AC50 [2] was 50 µM (active) and the AC50 (SRD5A2 (gene 6716)) was 22.3 µM (active).
In the case of `O=C(O)C(F)(F)C(F)(F)C(F)(F)OC(F)(F)F`, the outcome [3] is reported as “inactive”, the AC50 (TTR (gene 7276)) is reported as 4.54 µM (active) and the outcome [4] is reported as “inactive”. For the same molecule, the outcome [5] was “inactive”, the outcome [6] was “inactive” and the outcome [7] was “inactive”.
In the case of `CCN=C1C=CC(=C(c2ccc(N(CC)CC)cc2)c2ccc(N(CC)CC)cc2)c2ccccc21`, the AC50 [1] is reported as 6.95 µM (active), the AC50 [2] is reported as 2.24 µM (active) and the AC50 (SRD5A2 (gene 6716)) is reported as 0.166 µM (active). For the same molecule, the AC50 (SERPINA7 (gene 6906)) was 4.51 µM (active).
For `O=C(F)C1(F)C(F)(F)C(F)(F)C(F)(F)C(F)(F)C1(F)F`, the outcome [3] was “inactive”, the AC50 (TTR (gene 7276)) was 32.9 µM (active) and the outcome [4] was “inactive”. For the same molecule, the outcome [5] was “inactive”, the outcome [6] was “inactive” and the outcome [7] was “inactive”.
With `O=C(O)C(F)(F)C(F)(F)C(F)(F)OC(F)(C(F)(F)F)C(F)(F)F` the AC50 (TTR (gene 7276)) was 0.321 µM (active), the outcome [4] was “inactive” and the outcome [5] was “inactive”. The outcome [6] was “inactive” and the outcome [7] was “inactive”.
For `C=C(C)C(=O)OCC(F)(F)C(F)(F)C(F)(F)C(F)F`, the AC50 (TTR (gene 7276)) was 19 µM (active).
In the case of `CCN(CCO)S(=O)(=O)C(F)(F)C(F)(F)C(F)(F)C(F)(F)C(F)(F)C(F)(F)C(F)(F)C(F)(F)F`, the outcome [3] is reported as “inactive”, the outcome [4] is reported as “inactive” and the outcome [5] is reported as “inactive”. For the same molecule, the outcome [6] was “inactive” and the outcome [7] was “inactive”.
In the case of `CCCCCCCC/C=C\CCCCCCCC(=O)N(C)CC(=O)O`, the outcome [1] is reported as “inactive”, the outcome [2] is reported as “inactive” and the outcome (SRD5A2 (gene 6716)) is reported as “inactive”. For the same molecule, the AC50 (SERPINA7 (gene 6906)) was 5.56 µM (active).
For `O=C(O)CCC(F)(F)C(F)(F)C(F)(F)C(F)(F)C(F)(F)C(F)(F)C(F)(F)F`, the outcome [3] was “inactive”, the AC50 (TTR (gene 7276)) was 3.34 µM (active) and the outcome [4] was “inactive”. For the same molecule, the outcome [5] was “inactive”, the outcome [6] was “inactive” and the outcome [7] was “inactive”.
With `NC(=O)C(F)(F)C(F)(F)C(F)(F)C(F)(F)C(F)(F)C(F)(F)C(F)(F)F` the outcome [3] was “inactive”, the AC50 (TTR (gene 7276)) was 5.65 µM (active) and the outcome [4] was “inactive”. For the same molecule, the outcome [5] was “inactive”, the outcome [6] was “inactive” and the outcome [7] was “inactive”.
With `OCC(O)CC(F)(F)C(F)(F)C(F)(F)C(F)(F)F` (centres undefined) the outcome [5] was “inactive”, the outcome [6] was “inactive” and the outcome [7] was “inactive”.
For `C=CC(=O)OCC(F)(F)C(F)(F)C(F)(F)C(F)(F)C(F)(F)C(F)(F)C(F)(F)C(F)F`, the AC50 (TTR (gene 7276)) was 1.84 µM (active), the outcome [5] was “inactive” and the outcome [6] was “inactive”. The outcome [7] was “inactive”.
In the case of `OCC(F)(F)C(F)(F)C(F)(F)CO`, the outcome [5] is reported as “inactive”, the outcome [6] is reported as “inactive” and the outcome [7] is reported as “inactive”.
